# Assay results as given in PubChem BioAssay (EPA / NIEHS).
# Records with an inconclusive call do not appear. Active and inactive are the calls of the source. Rule for the calls: active = hit-call score of the fitted dose curve at least 0.9, where 1 is the maximum; inconclusive = response in the unintended direction; inactive = score below 0.9.
# Experiments:
# [1] = target: Agonist Androgen Response Element (ARE), AR (gene 367) (UniProt P10275); assay: OT_AR_ARELUC_AG_1440: Odyssey Thera (OT) 24-hour CHO-K1 Luciferase Assay for Agonist Androgen Response Element (ARE) (AID 2283379)
# Chain of Agonist Androgen Response Element (ARE), AR (gene 367) (P10275 whole entry, looked up): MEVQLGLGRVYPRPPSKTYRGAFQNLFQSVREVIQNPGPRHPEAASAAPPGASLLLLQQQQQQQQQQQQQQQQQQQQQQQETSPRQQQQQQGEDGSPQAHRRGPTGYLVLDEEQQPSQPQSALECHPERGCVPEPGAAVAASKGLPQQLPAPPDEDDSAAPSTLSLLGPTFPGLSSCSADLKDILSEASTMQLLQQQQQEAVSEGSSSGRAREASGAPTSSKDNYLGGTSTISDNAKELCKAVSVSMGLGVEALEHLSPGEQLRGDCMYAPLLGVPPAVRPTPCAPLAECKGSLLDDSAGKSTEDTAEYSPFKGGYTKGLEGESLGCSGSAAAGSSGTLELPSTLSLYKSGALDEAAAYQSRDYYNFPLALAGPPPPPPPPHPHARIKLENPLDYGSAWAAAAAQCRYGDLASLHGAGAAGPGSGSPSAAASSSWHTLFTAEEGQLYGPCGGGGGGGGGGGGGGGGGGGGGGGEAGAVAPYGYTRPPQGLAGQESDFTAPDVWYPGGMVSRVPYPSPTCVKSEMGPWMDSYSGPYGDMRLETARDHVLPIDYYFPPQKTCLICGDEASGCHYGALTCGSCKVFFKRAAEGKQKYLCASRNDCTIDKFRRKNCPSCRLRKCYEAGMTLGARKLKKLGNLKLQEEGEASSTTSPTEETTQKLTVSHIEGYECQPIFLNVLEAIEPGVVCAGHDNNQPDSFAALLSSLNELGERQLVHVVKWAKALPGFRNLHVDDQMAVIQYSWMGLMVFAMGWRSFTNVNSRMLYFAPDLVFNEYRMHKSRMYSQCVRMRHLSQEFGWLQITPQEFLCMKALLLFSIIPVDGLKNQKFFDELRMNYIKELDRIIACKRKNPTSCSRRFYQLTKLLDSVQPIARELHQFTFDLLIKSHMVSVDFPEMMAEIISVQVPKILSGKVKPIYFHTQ
# Method in brief: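 Seed CHO-K1 cells; dose compounds for 24 h; add D-luciferin plus ATP in PBS; read luminescence. Signal increase relative to vehicle defines agonist activity, with at least 3 replicate wells per sample.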
# [2] = target: Estrogen receptor beta (Homo sapiens) (UniProt Q92731); assay: OT_ER_ERbERb_1440: Odyssey Thera (OT) 24-hour HEK293T Protein-Complementation Assay for Estrogen Receptor-beta/-beta Homodimer (AID 2283380);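 note: fluorescence gain from ER beta LBD homodimer complementation read by laser scanning cytometry; scored as signal increase over DMSO baseline for both agonists and antagonists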
# Chain of Estrogen receptor beta (Homo sapiens) (Q92731 whole entry, looked up, the tested form may be a part): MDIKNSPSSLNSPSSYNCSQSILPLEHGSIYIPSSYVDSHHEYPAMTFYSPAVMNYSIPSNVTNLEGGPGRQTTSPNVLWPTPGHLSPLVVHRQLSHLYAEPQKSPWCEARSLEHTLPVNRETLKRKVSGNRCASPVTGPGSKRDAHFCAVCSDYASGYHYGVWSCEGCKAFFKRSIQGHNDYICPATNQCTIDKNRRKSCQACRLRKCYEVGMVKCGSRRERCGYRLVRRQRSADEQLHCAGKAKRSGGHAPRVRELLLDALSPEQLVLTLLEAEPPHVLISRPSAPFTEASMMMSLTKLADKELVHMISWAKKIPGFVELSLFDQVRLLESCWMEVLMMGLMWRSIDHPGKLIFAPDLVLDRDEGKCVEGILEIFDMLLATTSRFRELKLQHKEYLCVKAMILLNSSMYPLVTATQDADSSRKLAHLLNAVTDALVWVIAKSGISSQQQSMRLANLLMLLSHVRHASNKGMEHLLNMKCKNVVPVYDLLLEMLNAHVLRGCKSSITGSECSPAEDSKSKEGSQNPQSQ
# Method in brief: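 HEK293T cells stably expressing human ER-beta LBD (aa 310-547) PCA homodimer pair, dosed 24 h; formaldehyde-fixed, Draq5-stained. Readout: increase in nuclear (agonist) or nuclear plus cytoplasmic (antagonist) fluorescence intensity versus DMSO, gain-of-signal fitting.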
# [3] = target: mouse Estrogen Receptor alpha (Era), Esr1 (gene 13982) (UniProt P19785); assay: NVS_NR_mERa: NovaScreen (NVS) Nuclear Receptor Binding Assay for mouse Estrogen Receptor alpha (Era) (AID 2283378);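 note: hit means loss of bound radioligand signal relative to DMSO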
# Chain of mouse Estrogen Receptor alpha (Era), Esr1 (gene 13982) (P19785 whole entry, looked up): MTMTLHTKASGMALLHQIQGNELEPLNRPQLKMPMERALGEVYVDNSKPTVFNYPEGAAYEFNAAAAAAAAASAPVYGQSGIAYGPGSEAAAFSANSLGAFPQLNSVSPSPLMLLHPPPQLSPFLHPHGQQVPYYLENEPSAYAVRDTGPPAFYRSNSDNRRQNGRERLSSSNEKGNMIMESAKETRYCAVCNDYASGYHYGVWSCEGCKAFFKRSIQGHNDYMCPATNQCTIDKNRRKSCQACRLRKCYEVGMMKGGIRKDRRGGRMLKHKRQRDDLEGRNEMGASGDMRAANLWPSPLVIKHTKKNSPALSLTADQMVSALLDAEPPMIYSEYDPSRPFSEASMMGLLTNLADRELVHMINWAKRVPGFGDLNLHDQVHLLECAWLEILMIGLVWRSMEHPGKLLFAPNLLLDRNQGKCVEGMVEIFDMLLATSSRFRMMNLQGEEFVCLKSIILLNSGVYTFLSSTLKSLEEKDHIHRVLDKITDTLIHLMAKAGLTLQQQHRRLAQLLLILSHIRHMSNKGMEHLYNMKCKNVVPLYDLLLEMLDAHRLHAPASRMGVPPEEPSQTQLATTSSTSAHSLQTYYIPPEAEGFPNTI
# Method in brief: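 Filter radiodetection of radioligand displacement from extracted receptor protein, measured 18 h post-dose. Single 25 uM concentration in duplicate initially, with concentration-series follow-up. Binding loss fitted relative to DMSO.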
# [4] = tested on: guinea pig Dopamine Transporter (DAT), gene 100714898; assay: NVS_TR_gDAT: NovaScreen (NVS) Transporter Assay for guinea pig Dopamine Transporter (DAT) (AID 2283369);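 note: active compounds lower bound radioligand signal relative to DMSO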
# Method in brief: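 Radioligand displacement on membranes from guinea pig striatum, 2 h exposure, bound label counted by filtration and scintillation. Tested at 25 uM in duplicate, then actives in concentration series to 50 uM; DMSO as negative control.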
# [5] = target: human Dopamine Transporter (DAT), SLC6A3 (gene 6531) (UniProt Q01959); assay: NVS_TR_hDAT: NovaScreen (NVS) Transporter Assay for human Dopamine Transporter (DAT) (AID 2283374);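 note: activity means loss of bound radioligand signal relative to DMSO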
# Chain of human Dopamine Transporter (DAT), SLC6A3 (gene 6531) (Q01959 whole entry, looked up): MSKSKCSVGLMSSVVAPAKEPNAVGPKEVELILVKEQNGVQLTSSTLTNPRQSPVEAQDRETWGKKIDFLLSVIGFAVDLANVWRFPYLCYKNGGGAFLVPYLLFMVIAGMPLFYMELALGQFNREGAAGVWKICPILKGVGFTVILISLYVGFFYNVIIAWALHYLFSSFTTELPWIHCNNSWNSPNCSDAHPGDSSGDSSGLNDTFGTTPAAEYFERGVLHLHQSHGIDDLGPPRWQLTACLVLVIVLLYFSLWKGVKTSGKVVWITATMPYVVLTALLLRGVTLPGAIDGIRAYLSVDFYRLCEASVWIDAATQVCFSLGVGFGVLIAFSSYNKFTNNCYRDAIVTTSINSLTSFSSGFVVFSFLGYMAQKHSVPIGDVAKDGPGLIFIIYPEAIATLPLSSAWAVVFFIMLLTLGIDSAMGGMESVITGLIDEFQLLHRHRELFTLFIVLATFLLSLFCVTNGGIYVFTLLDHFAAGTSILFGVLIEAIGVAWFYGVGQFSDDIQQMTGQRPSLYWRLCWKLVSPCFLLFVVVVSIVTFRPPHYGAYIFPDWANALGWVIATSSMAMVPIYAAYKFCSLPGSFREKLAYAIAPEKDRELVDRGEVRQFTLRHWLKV
# Method in brief: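 Cell-free radioligand binding to extracted human DAT protein, read 1 h after dosing by filter-based scintillation counting. Loss of specific binding scored against DMSO baseline; primary screen in duplicate at 25 uM, actives then run in concentration series.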
# [6] = target: human Norepinephrine Transporter (NET), SLC6A2 (gene 6530) (UniProt P23975); assay: NVS_TR_hNET: NovaScreen (NVS) Transporter Assay for human Norepinephrine Transporter (NET) (AID 2283377);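 note: cell-free membrane protein extracted from CHO cells expressing human NET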
# Chain of human Norepinephrine Transporter (NET), SLC6A2 (gene 6530) (P23975 whole entry, looked up): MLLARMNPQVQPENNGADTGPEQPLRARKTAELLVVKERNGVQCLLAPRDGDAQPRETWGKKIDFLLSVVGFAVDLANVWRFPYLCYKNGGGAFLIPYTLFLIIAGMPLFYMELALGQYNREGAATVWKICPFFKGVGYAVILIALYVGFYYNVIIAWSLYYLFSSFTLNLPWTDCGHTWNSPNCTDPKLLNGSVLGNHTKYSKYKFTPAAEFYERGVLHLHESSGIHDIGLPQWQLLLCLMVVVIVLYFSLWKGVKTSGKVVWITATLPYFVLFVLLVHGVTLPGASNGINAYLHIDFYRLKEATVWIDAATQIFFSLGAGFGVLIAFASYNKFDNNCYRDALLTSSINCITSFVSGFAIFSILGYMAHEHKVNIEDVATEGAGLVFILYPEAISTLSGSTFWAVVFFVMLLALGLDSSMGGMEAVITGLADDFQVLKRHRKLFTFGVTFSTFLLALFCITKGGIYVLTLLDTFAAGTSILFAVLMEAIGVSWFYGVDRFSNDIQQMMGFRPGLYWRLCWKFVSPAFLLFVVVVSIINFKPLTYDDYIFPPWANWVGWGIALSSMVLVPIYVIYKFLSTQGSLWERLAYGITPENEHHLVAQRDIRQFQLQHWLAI
# Method in brief: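 Radioligand binding to human NET in cell-free CHO-derived protein preparations, read by filter-based scintillation counting 1 hour after dosing. Loss of signal versus DMSO baseline indicated displacement; primary screening in duplicate at 25 uM, actives then titrated.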
# [7] = target: rat Androgen Receptor (AR), Ar (gene 24208) (UniProt P15207); assay: NVS_NR_rAR: NovaScreen (NVS) Nuclear Receptor Binding Assay for rat Androgen Receptor (AR) (AID 2283366)
# Experimental: NVS_NR_rAR is a biochemical, single-readout assay that uses extracted gene-proteins from Testosterone pre-treated rat prostate in a tissue-based cell-free assay. Measurements were taken 18 hours after chemical dosing in a 96-well plate.NVS_NR_rAR is one of one assay component(s) measured or calculated from the NVS_NR_rAR assay. It is designed to make measurements of radioligand binding, a form of binding reporter, as detected with scintillation counting signals by Filter-based radiodetection technology.Data from the assay component NVS_NR_rAR was analyzed into 1 assay endpoint. This assay endpoint, NVS_NR_rAR, was analyzed in the positive analysis fitting direction relative to DMSO as the negative control and baseline of activity. […] Furthermore, this assay endpoint can be referred to as a primary readout, because the performed assay has only produced 1 assay endpoint. […]
# Binding assays used specific radioligands (tritiated, iodinated) with non-radioactive competitive displacement ligands in agonist or antagonist protocols (as indicated) and various reference compounds and inhibitors to titrate specific binding to receptors and transporters. Most enzyme assays (CYPs, kinases, phosphatases, proteases, HDACs) used recombinant protein and specific substrates (fluorescence mostly, some colorimetric and radioactive) and inhibitors, followed by a biochemical separation of substrate and product. […]
# [8] = target: Peroxisome proliferator-activated receptor gamma (Homo sapiens) (UniProt P37231); assay: NVS_NR_hPPARg: NovaScreen (NVS) Nuclear Receptor Binding Assay for human Peroxisome Proliferator-activated Receptor gamma (PPARg) (AID 2283370)
# Chain of Peroxisome proliferator-activated receptor gamma (Homo sapiens) (P37231 whole entry, looked up): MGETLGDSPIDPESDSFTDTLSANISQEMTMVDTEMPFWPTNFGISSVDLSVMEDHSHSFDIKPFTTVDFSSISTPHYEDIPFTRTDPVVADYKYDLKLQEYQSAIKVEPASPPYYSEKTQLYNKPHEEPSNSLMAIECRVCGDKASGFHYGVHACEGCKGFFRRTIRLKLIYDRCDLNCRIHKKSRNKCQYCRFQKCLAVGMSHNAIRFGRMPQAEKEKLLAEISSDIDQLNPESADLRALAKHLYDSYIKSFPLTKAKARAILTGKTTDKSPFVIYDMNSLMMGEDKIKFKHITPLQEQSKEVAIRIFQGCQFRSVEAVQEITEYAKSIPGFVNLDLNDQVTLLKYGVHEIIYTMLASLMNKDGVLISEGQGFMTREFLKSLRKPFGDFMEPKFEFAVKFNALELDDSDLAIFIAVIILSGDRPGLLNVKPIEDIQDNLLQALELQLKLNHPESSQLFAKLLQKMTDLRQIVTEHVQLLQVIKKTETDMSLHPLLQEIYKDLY
# Method in brief: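 Fluorescence polarization readout of ligand binding to extracted human PPARg, measured at 2 h. Duplicate single-point screen at 25 uM, then concentration-series retesting; activity defined as signal loss versus DMSO.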
# [9] = target: rat Serotonin Transporter (SERT), Slc6a4 (gene 25553) (UniProt P31652); assay: NVS_TR_rSERT: NovaScreen (NVS) Transporter Assay for rat Serotonin Transporter (SERT) (AID 2283375)
# Chain of rat Serotonin Transporter (SERT), Slc6a4 (gene 25553) (P31652 whole entry, looked up): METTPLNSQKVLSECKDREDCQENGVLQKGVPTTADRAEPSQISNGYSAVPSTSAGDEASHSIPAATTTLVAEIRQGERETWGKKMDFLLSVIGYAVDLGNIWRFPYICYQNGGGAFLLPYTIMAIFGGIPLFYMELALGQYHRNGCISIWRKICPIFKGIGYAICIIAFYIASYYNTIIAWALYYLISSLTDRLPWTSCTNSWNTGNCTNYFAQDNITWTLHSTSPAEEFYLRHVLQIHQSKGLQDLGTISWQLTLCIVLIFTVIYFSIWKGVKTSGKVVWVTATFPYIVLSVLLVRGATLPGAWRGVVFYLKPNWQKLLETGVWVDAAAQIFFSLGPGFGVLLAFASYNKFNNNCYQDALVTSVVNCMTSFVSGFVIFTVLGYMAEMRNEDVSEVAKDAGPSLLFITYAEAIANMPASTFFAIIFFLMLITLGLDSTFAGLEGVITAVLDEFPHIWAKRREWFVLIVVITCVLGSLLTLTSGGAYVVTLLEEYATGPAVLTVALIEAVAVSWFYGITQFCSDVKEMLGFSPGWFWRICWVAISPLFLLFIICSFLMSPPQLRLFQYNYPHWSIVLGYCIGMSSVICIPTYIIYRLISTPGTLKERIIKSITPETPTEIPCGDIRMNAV
# Method in brief: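 Radioligand binding with competitive displacement on rat forebrain membrane preparations, counted by filtration and scintillation after 1 h. Primary single-point duplicates at 25 uM; active chemicals followed up in concentration-response. DMSO served as baseline.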
# [10] = target: guinea pig Sigma Receptor, Non-selective Binding, SIGMAR1 (gene 100135589) (UniProt Q60492); assay: NVS_OR_gSIGMA_NonSelective: NovaScreen (NVS) Nuclear Receptor Binding Assay for guinea pig Sigma Receptor, Non-selective Binding (AID 2283367)
# Chain of guinea pig Sigma Receptor, Non-selective Binding, SIGMAR1 (gene 100135589) (Q60492 whole entry, looked up): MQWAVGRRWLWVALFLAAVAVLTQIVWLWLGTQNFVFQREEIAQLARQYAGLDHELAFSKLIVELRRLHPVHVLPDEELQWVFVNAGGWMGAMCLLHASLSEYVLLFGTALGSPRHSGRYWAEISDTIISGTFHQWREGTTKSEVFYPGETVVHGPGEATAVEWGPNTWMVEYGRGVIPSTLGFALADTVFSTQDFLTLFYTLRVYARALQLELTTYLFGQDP
# Method in brief: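 Guinea pig brain membranes, cell-free radioligand binding; read 1 h after dosing by filter-based scintillation counting. Loss of signal vs DMSO baseline taken as displacement. Primary screen single concentration 25 uM in duplicate; actives retested in concentration series.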
compound,measurement,setting,value
CNC(=S)NC,outcome,[1],inactive
C1COCCN1,outcome,[2],inactive
O=C(OCCOCCOCCOC(=O)c1ccccc1)c1ccccc1,outcome,[2],inactive
c1ccc(B(c2ccccc2)c2ccccc2)cc1,outcome,[3],inactive
CCN(CC)c1ccc2c(C)cc(=O)oc2c1,AC50,[4],13.6 µM (active)
same,AC50,[5],20.2 µM (active)
same,AC50,[6],25 µM (active)
Oc1ccc(Nc2ccccc2)cc1,AC50,[4],12.1 µM (active)
same,AC50,[5],6.97 µM (active)
same,AC50,[6],11.9 µM (active)
same,outcome,[3],inactive
CCCCOc1ccc(N)cc1,AC50,[2],25.2 µM (active)
CC(=O)Nc1ccc(N=Nc2cc(C)ccc2O)cc1,AC50,[7],25 µM (active)
CCCCC(CC)COP(=O)(O)OCC(CC)CCCC (stereo unspecified),outcome,[8],inactive
same,outcome,[3],inactive
COC(=O)C1CCC(C(=O)OC)CC1 (stereo unspecified),outcome,[2],inactive
O[Si](c1ccccc1)(c1ccccc1)c1ccccc1,AC50,[6],25 µM (active)
CN(C)Cc1ccccc1O,outcome,[2],inactive
CCCCCCC(C)OC(=O)CCCCC(=O)OC(C)CCCCCC (stereo unspecified),outcome,[1],inactive
same,outcome,[2],inactive
Cc1cccc(N(C)C)c1,outcome,[9],inactive
C(=C(c1ccccc1)c1ccccc1)c1ccccc1,AC50,[3],8.44 µM (active)
same,AC50,[2],1.59 µM (active)
CO[Si](OC)(c1ccccc1)c1ccccc1,outcome,[6],inactive
[Co],outcome,[1],inactive
same,outcome,[2],inactive
Cc1cc(C)cc(O)c1,outcome,[2],inactive
CC/C=C\CCOC(C)=O,outcome,[2],inactive
CCCCCCOC(=O)c1ccccc1O,outcome,[2],inactive
CC(C)c1ccccc1N,outcome,[6],inactive
C#C[C@]1(O)CC[C@H]2[C@@H]3CCc4cc(OC)ccc4[C@H]3CC[C@@]21C,AC50,[9],19 µM (active)
same,AC50,[6],3.99 µM (active)
same,outcome,[3],inactive
CCCCCCCCCCCCCCCC[N+](C)(C)Cc1ccccc1,AC50,[10],1.23 µM (active)
same,AC50,[4],17.3 µM (active)
same,AC50,[5],1.89 µM (active)
same,outcome,[9],inactive
same,AC50,[6],2.45 µM (active)
CC(CCl)OP(=O)(OC(C)CCl)OC(C)CCl (stereo unspecified),outcome,[8],inactive
same,outcome,[2],inactive
CCN(Cc1cccc(S(=O)(=O)O)c1)c1ccc(C(=C2C=CC(=[N+](CC)Cc3cccc(S(=O)(=O)O)c3)C=C2)c2ccc(O)cc2S(=O)(=O)[O-])cc1,AC50,[8],8.78 µM (active)
same,outcome,[2],inactive
Cc1ccc(S(=O)(=O)NCl)cc1,outcome,[2],inactive
CC(Cc1ccc(O)c(O)c1)C(C)Cc1ccc(O)c(O)c1 (stereo unspecified),AC50,[8],4.91 µM (active)
same,AC50,[3],1.82 µM (active)
same,AC50,[2],11.9 µM (active)
CCCCCCOC(=O)c1ccccc1,outcome,[2],inactive
Nc1ccc(Oc2cccc(Oc3ccc(N)cc3)c2)cc1,AC50,[4],3.46 µM (active)
same,AC50,[5],1.02 µM (active)
same,outcome,[6],inactive
CCCCNc1ccccc1,outcome,[5],inactive
